From the supplement of paper PMC13380429

system: Vero E6 infected with SARS-CoV-2; assay: morphology score (similarity to uninfected cells); higher = more like uninfected cells; settings: 24 h

SMILES | morphology score
COc1cccc2cc(-c3nc([C@H]4CC[C@H](C(=O)O)CC4)n4ncnc(N)c34)[nH]c12 (0.833333 µM) | 0.174
CN1CCC(=C2c3ccccc3CCn3c(C=O)cnc32)CC1 [alcaftadine] (10 µM) | 0.0541
c1ccc2c(c1)sc1ccccc12 [dibenzothiophene] (10 µM) | 0.0443
CC(C)c1nnc(-c2ccc(-c3ccccc3)nc2)n1-c1cccc2nonc12 (10 µM) | -0.103
CCCc1nc(C)c2c(=O)nc(-c3cc(S(=O)(=O)N4CCN(CC)CC4)ccc3OCC)[nH]n12 [vardenafil] (10 µM) | 0.227
Cc1cc(=O)n(-c2ccccc2)[nH]1 [N-demethylantipyrine] (10 µM) | 0.121
O=S1(=O)N[C@H]2CCCN2c2ccccc21 (10 µM) | 0.0127
COc1cc(Br)c(S(=O)(=O)Nc2ccc(C(F)(F)F)c(O[C@@H]3CCN(C)C3)c2)cc1OC (10 µM) | 0.024
Brc1ccc(NC2C3CC4CC(C3)CC2C4)cc1 (stereo unspecified) [bromantan] (10 µM) | -0.111
Cc1nnc(NS(=O)(=O)c2ccc(N)cc2)s1 [sulfamethizole] (10 µM) | 0.0585
N#Cc1c(Oc2ccc(F)c(NC(=O)Cc3cccc(C(F)(F)F)c3)c2)ccc2nc(NC(=O)C3CC3)sc12 (10 µM) | -0.304
N=C(N)NCCSSCCNC(=N)N [guanidinoethyldisulfide-bicarbonate] (10 µM) | 0.0245
Nc1cccc(CNC(=O)c2ccc(Oc3ccc(OCc4cccc(F)c4)cc3)nc2)c1 (10 µM) | -0.419
CN(C)CCNc1nc2cc(O)ccc2c2c1C(=O)c1ccccc1-2 (10 µM) | -0.234
CC(C)(C)/[N+]([O-])=C/c1ccc(S(=O)(=O)O)cc1S(=O)(=O)O (10 µM) | 0.00191
OC(CCCN1CCCCC1)(c1ccccc1)c1ccccc1 [diphenidol] (10 µM) | -0.109
CCN1/C(=C/C(C)=O)Sc2ccc(OC)cc21 (10 µM) | -0.0524
Cc1ccc(-n2sc(=O)n(Cc3ccc(F)cc3)c2=O)cc1 (10 µM) | 0.218

SMILES | morphology score
Clc1ccc2nsnc2c1NC1=NCCN1 [tizanidine] (10 µM) | -0.0251
O=c1ccc2cc(O[C@@H]3O[C@H](CO)[C@@H](O)[C@H](O)[C@H]3O)c(O)cc2o1 [esculin] (10 µM) | 0.15
NP(N)(=O)NC(=O)c1ccc(F)cc1 [flurofamide] (10 µM) | 0.21
COc1cc2c(NC3CCN(CC4CCCCC4)CC3)nc(N3CCCN(C(C)C)CC3)nc2cc1OCCCN1CCCCC1 (0.833333 µM) | 0.165
CS(=O)(=O)Nc1ccc(Cc2noc(-c3ccc4[nH]cc(CCN)c4c3)n2)cc1 (10 µM) | 0.141
COc1cc(OC)c(C(=O)CCCN2CCCC2)c(OC)c1 [buflomedil] (10 µM) | 0.0545
CCCN1CCN(c2ccc(C(=O)NC3(C(=O)NCC#N)CCCCC3)cc2)CC1 [balicatib] (10 µM) | 0.59
c1ccc([C@@H]2C[C@H]2NC2CCNCC2)cc1 (10 µM) | -0.09
C[C@@H](NCCCc1cccc(C(F)(F)F)c1)c1cccc2ccccc12 [cinacalcet] (10 µM) | 0.845
Cc1cc(/C=C2\SC(=O)N(c3ccccc3)C2=O)c(C)n1-c1cccnc1 (10 µM) | -0.171
COc1cc(C(=O)NCCCCCC(=O)O)cc(OC)c1OC [capobenic-acid] (10 µM) | 0.0878
Cc1cccc(C)c1OCC(C)N (stereo unspecified) [mexiletine] (10 µM) | -0.0725
N#Cc1cc2c(OCC(O)CN3CCN(C(c4ccccc4)c4ccccc4)CC3)cccc2[nH]1 (stereo unspecified) (0.833333 µM) | 0.124
CCN(Cc1ccncc1)C(=O)C(CO)c1ccccc1 (stereo unspecified) [tropicamide] (10 µM) | -0.0682
CCc1c2c(nc3ccc(OC(=O)N4CCC(N5CCCCC5)CC4)cc13)-c1cc3c(c(=O)n1C2)COC(=O)[C@]3(O)CC [irinotecan] (0.833333 µM) | -0.0173
COc1cc2c(cc1-c1c(C)noc1C)ncc1[nH]c(=O)n([C@H](C)c3ccccn3)c12 (10 µM) | -0.154
CCOC(=O)c1cc(C#N)c(N2CCC(C(=O)NS(=O)(=O)Cc3ccccc3)CC2)nc1C (10 µM) | 0.128
CC[C@@]1(O)C(=O)OCc2c1cc1n(c2=O)Cc2c-1nc1cc(F)c(C)c3c1c2[C@@H](N)CC3 [exatecan-mesylate] (0.833333 µM) | 0.0535
